Measurements reported in the supplement of paper PMC8728848.
Only a selection was taken, and the strongest signals are over-represented in it overall.

Legend:
Assay in all cases: glycan array binding signal (z-score within array); higher = stronger binding
Settings in all cases: glycan notation: IUPAC condensed, linker removed
Fuc(a1-2)Gal = target: Fuc(a1-2)Gal
In short: (§1)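 The binding signal is a Z-score computed within each array. Data were drawn from 3228 arrays in the Consortium for Functional Glycomics database, restricted to those with a known protein sequence. Scores were averaged over arrays of the same protein sequence at different concentrations or buffers, and over linkers, and negative values can be taken as non-binding.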

[1] = target: Fuc(a1-2)Gal(b1-3)GalNAc(b1-3)Gal(a1-4)Gal(b1-4)Glc
In short: as §1

[2] = target: Fuc(a1-2)Gal(b1-3)[Fuc(a1-4)]GlcNAc(b1-2)Man(a1-3)[Fuc(a1-2)Gal(b1-3)[Fuc(a1-4)]GlcNAc(b1-2)Man(a1-6)]Man(b1-4)GlcNAc(b1-4)GlcNAc
In short: as §1

[3] = target: Fuc(a1-2)Gal(b1-4)GlcNAc(b1-2)Man
In short: as §1

[4] = target: Fuc(a1-2)Gal(b1-4)GlcNAc(b1-2)[Fuc(a1-2)Gal(b1-4)GlcNAc(b1-4)]Man(a1-3)[Fuc(a1-2)Gal(b1-4)GlcNAc(b1-2)Man(a1-6)]Man(b1-4)GlcNAc(b1-4)GlcNAc
In short: as §1

[5] = target: Fuc(a1-2)Gal(b1-4)[Fuc(a1-3)]GlcNAc(b1-2)Man(a1-6)[Fuc(a1-2)Gal(b1-4)[Fuc(a1-3)]GlcNAc(b1-2)Man(a1-3)]Man(b1-4)GlcNAc(b1-4)[Fuc(a1-6)]GlcNAc
In short: as §1

[6] = target: Fuc(a1-2)Gal(b1-4)[Fuc(a1-3)]GlcNAc(b1-2)[Fuc(a1-2)Gal(b1-4)[Fuc(a1-3)]GlcNAc(b1-4)]Man(a1-3)[Fuc(a1-2)Gal(b1-4)[Fuc(a1-3)]GlcNAc(b1-2)Man(a1-6)]Man(b1-4)GlcNAc(b1-4)GlcNAc
In short: as §1

[7] = target: Fuc(a1-2)[Gal(a1-3)]Gal(b1-4)[Fuc(a1-3)]GlcNAc
In short: as §1

[8] = target: Gal(a1-3)Gal(b1-3)GlcNAc(b1-2)Man(a1-3)[Gal(a1-3)Gal(b1-3)GlcNAc(b1-2)Man(a1-6)]Man(b1-4)GlcNAc(b1-4)GlcNAc
In short: as §1

[9] = target: Gal(a1-3)Gal(b1-4)[Fuc(a1-3)]GlcNAc(b1-2)Man(a1-3)[Gal(a1-3)Gal(b1-4)[Fuc(a1-3)]GlcNAc(b1-2)Man(a1-6)]Man(b1-4)GlcNAc(b1-4)GlcNAc
In short: as §1

[10] = target: Gal(a1-4)Gal(b1-4)GlcNAc(b1-2)Man(a1-3)[Gal(a1-4)Gal(b1-4)GlcNAc(b1-2)Man(a1-6)]Man(b1-4)GlcNAc(b1-4)GlcNAc
In short: as §1

Gal(a1-4)GlcNAc = target: Gal(a1-4)GlcNAc
In short: as §1

[11] = target: Gal(b1-3)GlcNAc(b1-2)Man(a1-3)[Gal(b1-3)GlcNAc(b1-2)Man(a1-6)]Man(b1-4)GlcNAc(b1-4)GlcNAc
In short: as §1

[12] = target: Gal(b1-3)GlcNAc(b1-2)Man(a1-3)[GlcNAc(b1-4)][Gal(b1-3)GlcNAc(b1-2)Man(a1-6)]Man(b1-4)GlcNAc(b1-4)GlcNAc
In short: as §1

[13] = target: Gal(b1-3)GlcNAc(b1-2)[Gal(b1-3)GlcNAc(b1-6)]Man(a1-6)[Gal(b1-3)GlcNAc(b1-2)Man(a1-3)]Man(b1-4)GlcNAc(b1-4)GlcNAc
In short: as §1

[14] = target: Gal(b1-3)GlcNAc(b1-3)Gal(b1-4)Glc
In short: as §1

[15] = target: Gal(b1-3)GlcNAc(b1-3)GalNAc
In short: as §1

[16] = target: Gal(b1-3)[Fuc(a1-4)]GlcNAc(b1-2)Man(a1-3)[Gal(b1-3)[Fuc(a1-4)]GlcNAc(b1-2)Man(a1-6)]Man(b1-4)GlcNAc(b1-4)[Fuc(a1-6)]GlcNAc
In short: as §1

[17] = target: Gal(b1-3)[Fuc(a1-4)]GlcNAc(b1-3)Gal(b1-4)[Fuc(a1-3)]GlcNAc
In short: as §1

[18] = target: Gal(b1-3)[Fuc(a1-4)]GlcNAc(b1-6)GalNAc
In short: as §1

[19] = target: Gal(b1-3)[Neu5Ac(a2-6)]GalNAc
In short: as §1

[20] = target: Gal(b1-3)[Neu5Ac(b2-6)]GalNAc
In short: as §1

Gal(b1-4)Glc = target: Gal(b1-4)Glc
In short: as §1

[21] = target: Gal(b1-4)GlcNAc(b1-3)Gal(b1-3)GlcNAc
In short: as §1

Gal(b1-6)Gal = target: Gal(b1-6)Gal
In short: as §1

Gal3S6S(b1-4)GlcNAc = target: Gal3S6S(b1-4)GlcNAc
In short: as §1

Gal6S(b1-4)GlcNAc = target: Gal6S(b1-4)GlcNAc
In short: as §1

[22] = target: GalNAc(b1-3)Gal(a1-6)Gal(b1-4)Glc
In short: as §1

GalNAc3S(b1-4)GlcNAc = target: GalNAc3S(b1-4)GlcNAc
In short: as §1

Glc(a1-4)Glc = target: Glc(a1-4)Glc
In short: as §1

B1: CALR truncated at D342 (Homo sapiens) (protein)
chain: EPAVYFKEQFLDGDGWTSRWIESKHKSDFGKFVLSSGKFYGDEEKDKGLQTSQDARFYALSASFEPFSNKGQTLVVQFTVKHEQNIDCGGGYVKLFPNSLDQTDMHGDSEYNIMFGPDICGPGTKKVHVIFNYKGKNVLINKDIRCKDDEFTHLYTLIVRPDNTYEVKIDNSQVESGSLEDDWDFLPPKKIKDPDASKPEDWDERAKIDDPTDSKPEDWDKPEHIPDPDAKKPEDWDEEMDGEWEPPVIQNPEYKGEWKPRQIDNPDYKGTWIHPEIDNPEYSPDPSIYAYDNFGVLGLDLWQVKSGTIFDNFLITNDEAYAEEFGNETWGVTKAAEKQMKD
Fuc(a1-2)Gal
  glycan array binding signal (z-score): -0.171
[1]
  glycan array binding signal (z-score): -0.373
[2]
  glycan array binding signal (z-score): 3.18
[3]
  glycan array binding signal (z-score): -1.98
[4]
  glycan array binding signal (z-score): 2.76
[5]
  glycan array binding signal (z-score): 1.04
[6]
  glycan array binding signal (z-score): 2.8
[7]
  glycan array binding signal (z-score): -0.484
[8]
  glycan array binding signal (z-score): 0.21
[9]
  glycan array binding signal (z-score): 2.73
[10]
  glycan array binding signal (z-score): 0.225
Gal(a1-4)GlcNAc
  glycan array binding signal (z-score): 4.99
[11]
  glycan array binding signal (z-score): -0.863
[12]
  glycan array binding signal (z-score): -0.281
[13]
  glycan array binding signal (z-score): 3.33
[14]
  glycan array binding signal (z-score): -0.183
[15]
  glycan array binding signal (z-score): -0.05
[16]
  glycan array binding signal (z-score): 1.24
[17]
  glycan array binding signal (z-score): 4.2
[18]
  glycan array binding signal (z-score): 0.999
[19]
  glycan array binding signal (z-score): -0.241
[20]
  glycan array binding signal (z-score): 0.075
Gal(b1-4)Glc
  glycan array binding signal (z-score): -0.137
[21]
  glycan array binding signal (z-score): 0.662
Gal(b1-6)Gal
  glycan array binding signal (z-score): 0.132
Gal3S6S(b1-4)GlcNAc
  glycan array binding signal (z-score): 0.029
Gal6S(b1-4)GlcNAc
  glycan array binding signal (z-score): -1.33
[22]
  glycan array binding signal (z-score): -0.627
GalNAc3S(b1-4)GlcNAc
  glycan array binding signal (z-score): 1.07
Glc(a1-4)Glc
  glycan array binding signal (z-score): -0.124
